Test results as given in PubChem BioAssay (NCATS).
“And” between values parts separate entries of the source, which are not always exact repeats. Identical values can stand only once. Inconclusive results are not listed. Where a call stands in place of a potency, no number is given. Where a structure was tested more than once in an assay, its records may differ in their call. The source made the active and inactive calls. Unless noted, calls come from the whole dose curve; as a rule, active = well fitted curve in the direction sought with a large enough effect; inconclusive = small, poorly fitted or top-dose-only effect, or another doubt; inactive = no such curve, though single readings can be large; an effect the other way counts as inactive or inconclusive.

Legend:
[1] = biological target: Galactokinase (Homo sapiens) (UniProt P51570); assay: qHTS Validation Assay for Inhibitors of Human Galactokinase (GALK) (AID 493189)
Procedure, shortened: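 Luminescence from leftover ATP (Kinase-Glo Plus, 10 min) served as read-out after a 1 h room-temperature reaction of 5 nM GALK, 100 uM galactose and 35 uM ATP at pH8.0.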

[2] = biological target: Phosphoglycerate kinase, glycosomal (Trypanosoma brucei brucei) (UniProt P07378); assay: qHTS Validation Assay to Find Inhibitors of Phosphoglycerate Kinase (AID 504547)
Procedure, shortened: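 PGK activity was coupled to GAPDH (100nM final), which generates the unstable substrate 1,3-bisphosphoglycerate in-well. Reactions ran 60 minutes at room temperature in 100mM TEA pH 7.6, 5mM MgCl2, 0.01% Tween-20, then Kinase-Glo Plus luminescence was read.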

[3] = biological target: phosphoglycerate mutase (Leishmania major) (UniProt Q4Q090); assay: qHTS Validation Assay to Find Inhibitors of Phosphoglycerate Mutase (AID 504548); note: series mostly up to about 58 µM
Procedure, shortened: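 Lm PGAM 1.25nM final; 100 mM TEA pH 7.6, 5 mM MgCl2, 0.01% Tween-20; 45 min RT; Kinase-GloPlus, 10 min; end-point luminescence. Enzyme-free wells as negative controls.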

[4] = Inducers of the Endoplasmic Reticulum Stress Response (ERSR) in human glioma: Validation (AID 504836)
Procedure, shortened: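 Stably transfected U87-MG glioma cells carrying a GRP78-based luciferase sensor; 16 h compound incubation. Luminescence end-point read 10 min after Bright-Glo addition at room temperature.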

[5] = biological target: Ubiquitin carboxyl-terminal hydrolase 1 (Homo sapiens) (UniProt O94782); assay: Inhibitors of USP1/UAF1: Pilot qHTS (AID 504865); note: nearly all actives have a fitted effect of over 35% in size; note: potency is the fitted concentration of half-maximal effect
Procedure, shortened: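 1nM USP1/UAF1 + cpd, 15 min RT; start w/ Ub-Rho 150nM final; kinetic FL 480/540 nm, 6 reads q60 s. Buffer 50mM HEPES pH 7.8, 0.5mM EDTA, 1mM TCEP, 0.01% Tween-20, 0.1 mg/ml BSA.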

[6] = biological target: DNA dC->dU-editing enzyme APOBEC-3G (Homo sapiens) (UniProt Q9HC16); assay: qHTS for inhibitors of Vif-A3G interactions: Validation (AID 588379)
Procedure, shortened: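 HeLa cells stably expressing Vif and A3G-eYFP, 700 cells/well, incubated overnight at 37 deg C, then exposed to compound overnight at 37 deg C. Inhibition of Vif-mediated degradation read as increased yellow fluorescence (Ex 488/Em 500-530) by laser-scanning cytometry.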

[7] = Validation screen for small molecules that induce DNA re-replication in SW480 colon adenocarcinoma cells (AID 504364); note: potency is the fitted concentration of half-maximal effect
Procedure, shortened: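 SW480 cells seeded at 250 per well were exposed to compound or DMSO for 48 hr at 37 C, 5% CO2, then stained with Hoechst for 40 min. DNA content per nucleus was imaged (405 nm ex, 500-530 nm em).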

[8] = biological target: Peptidyl-prolyl cis-trans isomerase NIMA-interacting 1 (Homo sapiens) (UniProt Q13526); assay: qHTS Validation Assay to Find Inhibitors of Pin1 (AID 504536; active = well fitted inhibition curve with a large enough effect in the polarisation, with a control signal flat, not every such curve was filed as active; the % refers to the polarisation)
Procedure, shortened: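 Fluorescence polarization competition: compounds (titration) displace HiFluor-488-labeled Pin1-1b peptide from Pin1 (0.3 uM final) in pH 7.5 HEPES buffer with DTT, 10 min at room temperature; %Activity normalized to no-enzyme wells, curves fitted.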

[9] = qHTS for Inhibitors of ATXN expression: Validation (AID 588378); note: nearly all actives have a fitted effect of over 75% in size; note: potency is the fitted concentration of half-maximal effect
Procedure, shortened: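 Cells: HEK293-ATXN2-FFLuc, phenol-red free DMEM, 2 h attachment. Compound pin-transfer, 24 h, 37 degrees C, 5% CO2. CellTiter-Fluor 30 min, Ex405/Em525; Bright-Glo 5 min, luminescence 2 s exposure.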

[10] = biological target: Estrogen receptor (Homo sapiens) (UniProt P03372); assay: qHTS assay for small molecule antagonists of estrogen receptor alpha signaling (AID 588513; active = well fitted curve in the direction sought with a large enough effect in the signal ratio, with a control signal flat, not every such curve was filed as active; the % refers to the signal ratio)
Procedure, shortened: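 Beta-lactamase reporter, antagonist mode, HEK 293 GripTite cells; 0.5nM E2 stimulus, 18 h, 37 C; CCF4 dye 2 h RT; fluorescence. IC50 and efficacy from Hill fits, normalized to E2 and DMSO.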

Sequence of Peptidyl-prolyl cis-trans isomerase NIMA-interacting 1 (Homo sapiens) (Q13526 whole entry, looked up): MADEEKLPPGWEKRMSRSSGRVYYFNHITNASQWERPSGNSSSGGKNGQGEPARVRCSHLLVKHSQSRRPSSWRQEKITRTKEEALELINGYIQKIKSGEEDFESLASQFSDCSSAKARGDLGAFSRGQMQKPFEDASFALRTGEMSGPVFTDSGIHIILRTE
Sequence of DNA dC->dU-editing enzyme APOBEC-3G (Homo sapiens) (Q9HC16 whole entry, looked up): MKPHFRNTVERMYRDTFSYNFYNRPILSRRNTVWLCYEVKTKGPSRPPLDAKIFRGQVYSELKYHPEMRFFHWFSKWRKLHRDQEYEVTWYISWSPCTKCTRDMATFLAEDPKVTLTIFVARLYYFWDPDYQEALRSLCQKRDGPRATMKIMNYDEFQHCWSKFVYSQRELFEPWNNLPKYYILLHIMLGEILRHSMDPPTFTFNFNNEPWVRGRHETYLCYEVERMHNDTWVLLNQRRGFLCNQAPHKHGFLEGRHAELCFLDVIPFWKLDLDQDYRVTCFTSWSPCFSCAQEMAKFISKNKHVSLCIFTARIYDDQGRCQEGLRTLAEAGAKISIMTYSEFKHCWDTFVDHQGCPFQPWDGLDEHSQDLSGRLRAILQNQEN
Sequence of phosphoglycerate mutase (Leishmania major) (Q4Q090 1-553): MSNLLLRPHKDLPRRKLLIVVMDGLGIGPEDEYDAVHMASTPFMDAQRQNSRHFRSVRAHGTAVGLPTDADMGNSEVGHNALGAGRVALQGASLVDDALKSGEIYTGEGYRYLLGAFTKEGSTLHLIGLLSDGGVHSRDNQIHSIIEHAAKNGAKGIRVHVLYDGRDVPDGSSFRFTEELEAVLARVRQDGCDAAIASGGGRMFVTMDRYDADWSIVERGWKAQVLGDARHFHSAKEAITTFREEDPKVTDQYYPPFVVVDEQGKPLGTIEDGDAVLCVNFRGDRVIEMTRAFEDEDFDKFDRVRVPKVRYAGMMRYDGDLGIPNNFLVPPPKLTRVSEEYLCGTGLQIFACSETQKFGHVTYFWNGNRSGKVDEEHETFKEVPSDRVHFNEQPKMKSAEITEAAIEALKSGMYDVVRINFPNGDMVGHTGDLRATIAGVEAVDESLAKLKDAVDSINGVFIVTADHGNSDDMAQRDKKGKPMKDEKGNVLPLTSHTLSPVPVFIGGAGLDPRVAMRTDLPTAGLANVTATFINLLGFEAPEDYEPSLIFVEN
Sequence of Galactokinase (Homo sapiens) (P51570 whole entry, looked up): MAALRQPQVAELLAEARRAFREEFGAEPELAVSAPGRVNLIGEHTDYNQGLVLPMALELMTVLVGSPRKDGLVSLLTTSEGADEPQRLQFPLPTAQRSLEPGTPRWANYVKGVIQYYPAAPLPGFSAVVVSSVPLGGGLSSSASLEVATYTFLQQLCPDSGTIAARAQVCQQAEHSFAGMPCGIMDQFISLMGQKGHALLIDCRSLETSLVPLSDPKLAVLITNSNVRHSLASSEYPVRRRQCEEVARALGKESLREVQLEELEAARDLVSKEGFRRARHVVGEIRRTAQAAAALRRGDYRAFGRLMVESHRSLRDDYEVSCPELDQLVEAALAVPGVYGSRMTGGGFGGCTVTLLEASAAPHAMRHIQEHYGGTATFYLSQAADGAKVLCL
Sequence of Estrogen receptor (Homo sapiens) (P03372 whole entry, looked up): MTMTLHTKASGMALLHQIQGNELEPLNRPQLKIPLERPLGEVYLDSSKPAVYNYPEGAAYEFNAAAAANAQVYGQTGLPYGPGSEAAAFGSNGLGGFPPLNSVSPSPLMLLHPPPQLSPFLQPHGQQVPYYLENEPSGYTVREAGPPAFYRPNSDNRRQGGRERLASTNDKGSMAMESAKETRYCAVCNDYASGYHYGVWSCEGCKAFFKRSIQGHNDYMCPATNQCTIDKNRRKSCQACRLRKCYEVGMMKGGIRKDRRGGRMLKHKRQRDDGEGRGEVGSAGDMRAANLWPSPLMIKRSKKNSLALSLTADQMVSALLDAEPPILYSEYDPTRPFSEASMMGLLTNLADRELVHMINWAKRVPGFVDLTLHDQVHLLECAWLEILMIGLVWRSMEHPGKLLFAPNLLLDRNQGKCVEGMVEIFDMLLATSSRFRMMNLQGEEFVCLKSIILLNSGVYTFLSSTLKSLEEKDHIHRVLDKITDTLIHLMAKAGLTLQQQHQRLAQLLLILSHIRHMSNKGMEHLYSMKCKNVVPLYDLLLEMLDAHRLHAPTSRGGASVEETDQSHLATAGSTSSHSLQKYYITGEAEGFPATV
Sequence of Ubiquitin carboxyl-terminal hydrolase 1 (Homo sapiens) (O94782 whole entry, looked up): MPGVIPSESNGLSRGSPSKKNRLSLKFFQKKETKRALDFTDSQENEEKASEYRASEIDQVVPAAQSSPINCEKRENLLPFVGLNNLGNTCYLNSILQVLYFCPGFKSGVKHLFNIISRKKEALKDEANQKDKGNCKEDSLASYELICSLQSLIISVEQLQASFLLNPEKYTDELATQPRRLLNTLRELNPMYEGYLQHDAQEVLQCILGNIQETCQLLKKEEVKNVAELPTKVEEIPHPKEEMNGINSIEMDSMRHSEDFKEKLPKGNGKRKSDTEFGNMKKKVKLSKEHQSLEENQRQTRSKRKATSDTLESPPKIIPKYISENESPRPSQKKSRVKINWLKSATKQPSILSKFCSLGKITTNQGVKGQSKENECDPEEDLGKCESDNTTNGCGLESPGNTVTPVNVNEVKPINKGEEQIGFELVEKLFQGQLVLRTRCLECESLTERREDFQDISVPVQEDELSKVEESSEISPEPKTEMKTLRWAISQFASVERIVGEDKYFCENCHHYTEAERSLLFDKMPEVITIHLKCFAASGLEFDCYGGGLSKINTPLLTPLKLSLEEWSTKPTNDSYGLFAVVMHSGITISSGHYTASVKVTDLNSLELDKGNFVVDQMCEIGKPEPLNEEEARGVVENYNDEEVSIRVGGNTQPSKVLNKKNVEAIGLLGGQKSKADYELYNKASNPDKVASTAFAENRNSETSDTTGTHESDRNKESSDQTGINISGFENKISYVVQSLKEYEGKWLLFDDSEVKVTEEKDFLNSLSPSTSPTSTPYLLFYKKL
Sequence of Phosphoglycerate kinase, glycosomal (Trypanosoma brucei brucei) (P07378 whole entry, looked up): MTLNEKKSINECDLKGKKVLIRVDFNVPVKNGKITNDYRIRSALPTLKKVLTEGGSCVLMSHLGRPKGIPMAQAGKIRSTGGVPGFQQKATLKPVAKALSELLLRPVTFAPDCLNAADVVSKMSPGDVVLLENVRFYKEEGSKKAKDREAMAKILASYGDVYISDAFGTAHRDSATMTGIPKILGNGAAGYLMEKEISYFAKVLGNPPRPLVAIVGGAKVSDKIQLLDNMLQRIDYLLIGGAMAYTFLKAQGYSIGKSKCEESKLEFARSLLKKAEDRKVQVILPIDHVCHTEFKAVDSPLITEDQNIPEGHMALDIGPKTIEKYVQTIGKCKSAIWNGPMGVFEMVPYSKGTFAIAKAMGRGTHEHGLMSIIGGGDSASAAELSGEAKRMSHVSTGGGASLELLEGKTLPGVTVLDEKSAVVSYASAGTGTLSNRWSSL

| Compound | outcome [1] | Potency [2] | outcome [3] | outcome [4] | Potency [5] | outcome [6] | Potency [7] | Potency [8] | Potency [9] | outcome [10] |
| --- | --- | --- | --- | --- | --- | --- | --- | --- | --- | --- |
| CN1C[C@H](CNC(=O)OCc2ccccc2)C[C@@H]2c3cccc4c3c(cn4C)C[C@H]21 | inactive | inactive | inactive | inactive | inactive | inactive | – | – | – | – |
| O=c1[nH]c2ccccc2n1CCCN1CCC(n2c(=O)[nH]c3cc(Cl)ccc32)CC1 | inactive | inactive | inactive | inactive | inactive | – | inactive | inactive | – | – |
| NN=C(N)N | inactive | inactive | inactive | inactive | inactive | inactive | inactive | inactive | inactive | – |
| O=c1[nH]c2ccccc2n1C1CCN(CCCC(c2ccc(F)cc2)c2ccc(F)cc2)CC1 | inactive | inactive | inactive | inactive | – | inactive | inactive | inactive | inactive | – |
| Clc1cccc(N2CCNCC2)c1 | inactive | – | – | – | inactive | inactive | inactive | – | – | – |
| Fc1ccc(C(OCCN2CCN(CCCc3ccccc3)CC2)c2ccc(F)cc2)cc1 | inactive | inactive | inactive | inactive | – | inactive | – | inactive | 20 µM (active) | – |
| CC(O)(CS(=O)(=O)c1ccc(F)cc1)C(=O)Nc1ccc(C#N)c(C(F)(F)F)c1 (stereo not given) | – | inactive | inactive | inactive | inactive | – | – | inactive | inactive | – |
| Cc1ccc(S(=O)(=O)N[C@@H](CCCCN)C(=O)CCl)cc1 | inactive | inactive | inactive | inactive | 50.1 µM (active) and 39.8 µM (active) | – | inactive | inactive | inactive | – |
| CC(C)=CCOc1c2occc2cc2ccc(=O)oc12 | – | inactive | inactive | inactive | inactive | – | – | inactive | inactive | – |
| COc1ccccc1N1CCNCC1 | inactive | inactive | inactive | inactive | inactive | – | inactive | inactive | inactive | – |
| Nc1ccncc1 | inactive | inactive | inactive | inactive | inactive | inactive | inactive | inactive | inactive | inactive |
| CC(=O)[C@H]1CC[C@H]2[C@@H]3CC[C@H]4C[C@H](O)CC[C@]4(C)[C@H]3C(=O)C[C@]12C | inactive | inactive | inactive | inactive | inactive | – | inactive | inactive | inactive | – |
| O=C1NCN(c2ccccc2)C12CCN(CC1COc3ccccc3O1)CC2 (stereo not given) | inactive | inactive | inactive | inactive | inactive | – | inactive | inactive | inactive | – |
| CCCC(C)(COC(N)=O)COC(=O)NC(C)C (stereo not given) | inactive | inactive | inactive | inactive | inactive | – | inactive | inactive | inactive | inactive |
| COc1cc2c(c(OC)c1OC)-c1ccc(OC)c(=O)cc1[C@@H](NC(C)=O)CC2 | – | – | – | inactive | inactive | – | 0.058 µM (active) | – | – | inactive |
| COc1ccc(Cc2nccc3cc(OC)c(OC)cc23)cc1OC | inactive | – | – | inactive | inactive and 50.1 µM (active) | – | inactive | – | – | – |
| CC(CCc1ccccc1)NC(C)C(O)c1ccc(O)cc1 (stereo not given) | inactive | inactive | inactive | inactive | inactive | – | inactive | inactive | – | – |
| CC[N+](CC)(CC)CC | inactive | – | – | inactive | inactive | – | inactive | – | – | – |
| CCn1cc(C(=O)O)c(=O)c2ccc(C)nc21 | inactive | – | – | inactive | – | – | inactive | – | – | – |
| NCC(CC(=O)O)c1ccc(Cl)cc1 (stereo not given) | inactive | inactive | inactive | inactive | inactive | – | inactive | inactive | inactive | – |
| CCC1(C2=NCCN2)Cc2ccccc2O1 (stereo not given) | inactive | inactive | inactive | inactive | inactive | – | inactive | inactive | inactive | – |
| COC[C@H]1OC(=O)c2coc3c2[C@@]1(C)C1=C(C3=O)C2CCC(=O)[C@@]2(C)C[C@H]1OC(C)=O (stereo not given in full) | inactive | inactive | inactive | – | inactive | – | inactive | – | – | – |
| CNCC(O)c1ccc(O)cc1 (stereo not given) | inactive | inactive | inactive | inactive | inactive | – | inactive | inactive | inactive | inactive |
| C[C@@H]1O[C@@H](O[C@H]2C[C@@H](O)[C@]3(CO)[C@H]4[C@H](O)C[C@]5(C)[C@@H](C6=CC(=O)OC6)CC[C@]5(O)[C@@H]4CC[C@]3(O)C2)[C@H](O)[C@H](O)[C@H]1O | – | inactive | inactive | inactive | inactive | – | inactive | inactive | inactive | – |
| Cc1cccc(C)c1NC1=NCCCS1 | inactive | inactive | inactive | inactive | inactive | – | inactive | inactive | inactive | – |
| c1ccc(C2CC2)c(OCC2=NCCN2)c1 | inactive | inactive | inactive | inactive | inactive | inactive | inactive | inactive | inactive | – |
